Reference: paper PMC4552634, “A New Set of Chemical Starting Points with Plasmodium falciparum Transmission-Blocking Potential for Antimalarial Drug Discovery” (PLoS ONE, 2015)
Read-outs that look alike come from different tables or passages of the source. In all, about 13,000 compounds went through this assay and about 3,200 (25%) showed an effect of 50% or more. The list shows a part of the results.

Test system: P. falciparum stage V gametocytes
Design: BacTiter-Glo ATP luminescence viability of purified stage V gametocytes in 384-well plates, per cent inhibition versus DMSO
Settings: 48 h, 5 µM, inhibitor

Row | Structure (SMILES) | % Inhibition [%] | % Inhibition (% Inhibition) [%]
1 | O=C(/C=C/c1ccc(Cl)c(Cl)c1)N1CCC(CN2CCC(c3c[nH]c4ccc(NS(=O)(=O)c5cccs5)cc34)CC2)CC1 [TCMDC-139955] | 57.44 | –
2 | CC(Oc1cc(-n2cnc3ccc(NC(=O)CCN4CCCCC4)cc32)sc1C(N)=O)c1ccccc1Cl (centres unmarked) [TCMDC-135370] | 69.65 | –
3 | Cc1ccc(C(=O)Nc2ccc(OC3CCN(CCC(C)C)C3)c(Cl)c2)cc1 (centres unmarked) [TCMDC-133983] | 31.29 | –
4 | COc1ccc(-c2nc3nc4ccccc4cc3[nH]2)c(OCC(O)CNC(C)C)c1 (centres unmarked) [TCMDC-137443] | 26.08 | –
5 | CCN(CC)S(=O)(=O)c1cc(-c2ccc(=O)n(CC(=O)c3ccc(C)cc3)n2)ccc1C [TCMDC-124707] | -20.12 | –
6 | O=C(NCCN1CCCC1)N1CCCN(c2ncnc3cc(-c4ccc(Cl)cc4)sc23)CC1 [TCMDC-134394] | -0.6581 | –
7 | CC(C)(C)OC(=O)NCCc1cccc(-c2c[nH]c3ncc(-c4cccc(NS(C)(=O)=O)c4)cc23)c1 [TCMDC-136294] | 27.56 | –
8 | COc1ccc(N2CCN(CCCCNC(=O)c3ccc(NC(=O)c4ccc(OC(F)(F)F)cc4)cc3)CC2)c(OC)c1 [TCMDC-138149] | -10.77 | –
9 | OCCN1CCN(C2Cc3ccc(F)cc3Sc3ccc(Cl)cc32)CC1 (centres unmarked) [TCMDC-123467] | 11.59 | –
10 | N#Cc1cccc(C(=O)Nc2cccc(-c3ccc(C(=O)NCCCN4CCOCC4)cc3)c2)c1 [TCMDC-133694] | -17.34 | –
11 | O=c1[nH]c2c(cc1CNC1CCCCC1)c(-c1ccc(F)cc1)nn2-c1ccccc1 [TCMDC-125352] | 14.87 | –
12 | COc1ccc(CN(C)C(=O)CCNS(=O)(=O)c2ccc3c(c2)OCCCO3)cc1F [TCMDC-125302] | 27.77 | –
13 | CN1CCN(CC(=O)Nc2cccc(-c3ccc(-c4nc5ccc(C(F)(F)F)cc5[nH]4)cc3)c2)CC1 [TCMDC-136984] | -3.609 | –
14 | CN(C)C(=O)O[C@@H]1CN[C@H](C#Cc2cc3ncnc(Nc4ccc5c(cnn5Cc5cccc(F)c5)c4)c3s2)C1 [TCMDC-135233] | 25.46 | –
15 | COc1ccc(C2CC(=O)C3=C(C2)NC(C)=C(C(=O)OC(C)C)C3c2ccccc2F)cc1OC (stereo not drawn) [TCMDC-124038] | 37.21 | –
16 | NC(=O)c1cccc(CNCc2ccc(-c3cccc(-c4nc5ccccc5[nH]4)c3)cc2)c1.O=C(O)C(F)(F)F [TCMDC-132570] | 70.11 | –
17 | Cc1cccc2[nH]c(-c3ccc(-c4ccc(CN5CCN(CCN6CCOCC6)CC5)cc4)cc3)nc12 [TCMDC-133931] | 6.93 | –
18 | CN(C)CCOc1ccc(NC(=O)Nc2ccnc3c(Br)cccc23)cc1Cl [TCMDC-140325] | 18.67 | –
19 | CCC(ON1C(N)=NC(N)=NC1(C)C)c1ccc(Cl)cc1 (centres unmarked) [TCMDC-131709] | 18.34 | –
20 | CN(c1ccccc1C(=O)Nc1cc(Cl)ccc1Oc1ccccc1)S(=O)(=O)c1ccccc1 [TCMDC-124364] | 33.71 | –
21 | CC1CC(C)CN(S(=O)(=O)c2cc(C(=O)Nc3cccc([N+](=O)[O-])c3)ccc2Br)C1 (centres unmarked) [TCMDC-124626] | -10.68 | –
22 | CC(=O)N(Cc1ccc(-c2ccc(CNCCc3ccccc3)cc2)cc1)C1CCN(Cc2ccccc2)CC1 [TCMDC-140530] | 41.5 | –
23 | CS(=O)(=O)c1ccccc1CNC(=O)c1cccc(-c2ccc(-c3nc4cc(C(F)(F)F)ccc4[nH]3)cc2)c1 [TCMDC-132506] | -36.65 | –
24 | COc1ccc(CCn2c(=N)c(C(=O)NCc3cccnc3)cc3c(=O)n4ccccc4nc32)cc1 [TCMDC-124471] | 25.4 | –
25 | CCOC(=O)c1ccc(NC(=O)Nc2cccc(-c3cccc(-c4nc5ccc(F)cc5[nH]4)c3)c2)cc1 [TCMDC-133268] | -1.066 | –

Row | Structure (SMILES) | % Inhibition [%] | % Inhibition (% Inhibition) [%]
26 | CC(C)(C)c1cc(/C=C/C(=O)NC2CCC(CN3CCC(c4c[nH]c5ccccc45)CC3)CC2)cc(C(C)(C)C)c1O (centres unmarked) [TCMDC-139767] | – | 105.4
27 | COc1cc2c(cc1OC)CC(NCCCCCCNCCc1ccc(Cl)cc1)CC2 (stereo not drawn) [TCMDC-132038] | 103.4 | –
28 | Cc1[nH]c(C)c(-c2ccc(-c3ccc(C(F)(F)F)cc3C(F)(F)F)nc2)c(=O)c1Br [TCMDC-136013] | 70.39 | –
29 | CN1CCN(Cc2cccc(-c3ccc4c(Nc5ccc(F)cc5Cl)ccnc4c3)c2)CC1 [TCMDC-138417] | 75.62 | –
30 | CN(CCc1ccccc1)c1ncc(-c2cccc(CNCCC3CCCN3C)c2)cn1 (stereo not drawn) [TCMDC-133143] | 92.22 | –
31 | CCCCC1(c2ccc(F)cc2)NC(=O)N(CC(=O)c2cc(C)n(Cc3ccco3)c2C)C1=O (stereo not drawn) [TCMDC-125119] | 0.3946 | –
32 | CN1CCC(C(=O)N(Cc2ccc(-c3ccc(CNCCc4ccc(S(C)(=O)=O)cc4)cn3)cc2)C2CCN(Cc3ccccc3)CC2)CC1 [TCMDC-141506] | 104.7 | –
33 | CCCCNC(=O)[C@H](CC1CCCCC1)NC(=O)c1ccc(O)c(-c2cccc(C(F)(F)F)c2)c1 [TCMDC-140812] | 31.87 | –
34 | Cc1ccc2c(N/N=C/c3cccc([N+](=O)[O-])c3)cc(C)nc2c1 [TCMDC-142072] | 87.02 | –
35 | Cc1ccc(Nc2nc(C)cc(Nc3cccc(C#N)c3)n2)cc1 [TCMDC-133460] | 4.468 | –
36 | Oc1cc(Nc2ccnc3cc(I)ccc23)ccc1F [TCMDC-138379] | -46.78 | –
37 | O=C(Nc1cc(Oc2ccc(O)cc2)cc([N+](=O)[O-])c1)c1cc(-c2ccc(F)cc2)no1 [TCMDC-125444] | -44.25 | –
38 | CS(=O)(=O)c1cccc(-c2cnc(N)c3cc(-c4ccc(F)cc4)ccc23)c1 [TCMDC-134492] | 11.87 | –
39 | CC(C)(C)c1cc(/C=C/C(=O)NC2CCC(CN3CCC(c4c[nH]c5ccccc45)CC3)CC2)cc(C(C)(C)C)c1O (centres unmarked) [TCMDC-139757] | – | 96.1
40 | COc1ccc2ncc(C#N)c(CCN3C4CCC3CC(NCc3ccc5c(n3)NC(=O)CS5)C4)c2c1 (centres unmarked) [TCMDC-135180] | 37.34 | –
41 | CN1CCC(NCc2cccc(-c3ccc(S(=O)(=O)NCCc4ccccn4)c(F)c3)c2)CC1 [TCMDC-132220] | 17 | –
42 | O=C(Nc1ccc(Cl)cc1)Nc1ccc(-c2csc(-c3nc4ccccc4[nH]3)c2)cc1 [TCMDC-133174] | 10.18 | –
43 | O=c1cc(NCCCNCc2cc(Cl)c(Cl)cc2Cl)[nH]c2ccccc12 [TCMDC-139631] | -58.3 | –
44 | CN(C)CCCn1cc(C(=O)OC2CC3CCC(C2)N3C)c2cc(-c3ccccc3)ccc21 (centres unmarked) [TCMDC-139094] | 100.6 | –
45 | COc1cc(C=CC(=O)N2CCC(CCN3CCC(c4c[nH]c5ccccc45)CC3)CC2)cc(OC)c1 [TCMDC-139938] | 103.2 | –
46 | CCOC(=O)c1ccc(NC(=O)N[C@@H](Cc2ccccc2)C(=O)NC2CCN(Cc3ccc(O)c(OC)c3)C2)cc1 (some centres unmarked) [TCMDC-140503] | -11.63 | –
47 | Cc1cc(N2CCCC2)nc(Nc2ccc(NC(=O)c3ccc4c(c3)OCO4)cc2)n1 [TCMDC-124955] | -35.01 | –
48 | COc1ccc(CNC(=O)Nc2cc3cc(-c4ccc(CN(C)C)cc4)ccc3n3c(C)nnc23)cc1 [TCMDC-136719] | 118 | –
49 | O=C(/C=C/c1cc(C(F)(F)F)ccc1F)NC1CCC(CN2CCC(c3c[nH]c4ccccc34)CC2)CC1 (stereo not drawn) [TCMDC-139855] | -4.527 | –
50 | Cc1ccc2ncc(Cl)c(CCN3CCC(NCc4ccc5c(n4)NC(=O)CS5)CC3)c2n1 [TCMDC-141963] | 7.636 | –
